The source of these data is PubChem BioAssay AID743269 (The Scripps Research Institute Molecular Screening Center, 2014).

Screen size: about 370,000 compounds; about 2,400 (0.65%) were called active.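 How the source made its calls: active means inhibition above the screen-wide mean plus 3 SD (cut at about 13% in these data); inactive means the rest.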 Only a selection was taken, and actives are over-represented in it overall.

The subject of this experiment is HIV-1 integrase (with human LEDGF/p75). Nature of the experiment: blockers of LEDGF/p75-dependent integrase strand transfer – biochemical, TR-FRET, high throughput, primary screen (AID 743269).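 Further: signal is the Cy5 over europium emission ratio at 671 and 618 nm; 0% = plate median of compound wells.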 Conditions: TR-FRET IN-LEDGF/p75 DNA integration, Eu/Cy5; at 3.7 µM; active compounds read high. Background: In TR-FRET formats the signal depends on donor and acceptor labels being close together.
The term inhibition denotes the change of the read-out against control, counted positive when it falls. Turning to `CCc1cc2c(NC3CCCC3)ncnc2s1`, the inhibition was -1.83% (inactive). In the case of `CCOC(=O)c1ccc(NC(=S)N2CCN(c3ccccn3)CC2)cc1`, the inhibition was 3.04% (inactive). Under `O=[N+]([O-])c1ccc(C=Nc2ccc(Cl)cc2Cl)s1` stands -0.56% (inactive); under `COc1ccccc1C1CC(=O)n2c(nc(-c3ccccc3)c2-c2ccccc2)S1` (stereo not given), -1.14% (inactive).

Take `Cc1ccc(OCc2nnc(SC/C=C/c3ccccc3)n2Cc2ccco2)cc1`: the inhibition is 1.59% (inactive).

As to `O=C(c1cccc(N2CCCC2=O)c1)N1CCOCC1`, the inhibition is -4.51% (inactive). Regarding `Cc1c[nH]c2cccc(-c3ccc(Cl)cc3)c12`, the inhibition is 4.29% (inactive). The value for `Cc1c(Cl)c([N+](=O)[O-])nn1Cc1ccc(C(=O)N/N=C\c2cc(Cl)ccc2O)o1` was -2.68% (inactive).

For `CCOC(=O)c1[nH]c(C)c(C(=O)OCC(=O)N2c3ccccc3CC2C)c1C` (stereo not given), the inhibition is 0.57% (inactive).

With `O=C(NCCCn1ccnc1)c1cc(-c2ccccc2)on1`, the inhibition is 1.32% (inactive). As to `c1coc(CCNc2ncnc3ccc(-c4ccc5c(c4)OCO5)cc23)c1`, the inhibition was 2.41% (inactive).

Regarding `O=C(OC12CCCN(C1)/C(=C/c1cccnc1)C2)C1CCCC1` (stereo not given), the inhibition is -0.68% (inactive). With `CCOC(=O)N1CCN(C(=O)C[C@H]2C[C@@]3(C(=O)OC)C(=C[C@H](C(C)(C)C)O[C@@H]3C)N(Cc3ccc(Cl)cc3Cl)C2=O)CC1`, the inhibition was -2.55% (inactive). In the case of `CCOC(=O)[C@]12CCCC3=C1N(CCC3)C(=O)[C@@H](CC(=O)NCc1cccs1)C2`, the inhibition is -1.84% (inactive). With `Cc1cc(C(=O)NN=C/C=C/c2ccco2)n[nH]1`, the inhibition is 15.1% (active). With `CN(CCO)c1cccc2c1S(=O)(=O)N(Cc1cn(Cc3ccc(C(F)(F)F)cc3)nn1)Cc1ccccc1O2`, the inhibition is 5.32% (inactive). Turning to `CN(C)c1ccc(C(CC(=O)O)C(=O)O)cc1` (stereo not given), the inhibition is 18.1% (active). Consider `C=CCn1c2ccccc2c2nnc(SC(CC)C(=O)Nc3nc(C)c(C(=O)OCC)s3)nc21` (stereo not given), for which the inhibition was -2.02% (inactive). For the compound `C=CCn1c2ccccc2c2nnc(SCc3[nH]c(=O)[nH]c3C(=O)CCCCC(=O)OCC)nc21`, the inhibition was 43.2% (active). Turning to `O=C(Nc1cccc(Cl)c1)OC1CC2CC1[C@H]1CCCCN1[C@H]2Cc1ccccc1` (stereo not given in full), the inhibition is -1.12% (inactive). As to `Cc1ccc(-n2c(SCC(=O)Nc3ccc(S(=O)(=O)Nc4nccs4)cc3)nnc2-c2ccncc2)cc1`, the inhibition was -1.61% (inactive). For `O=C(NC1CCCCN(Cc2ccc(Cl)cc2)C1=O)c1ccc(Br)cc1` (stereo not given), the inhibition is 2.38% (inactive).

As for `CCOC(=O)c1ccc(NC(=O)Cn2cnc3cc(C)c(C)cc32)cc1`, the inhibition was -0.18% (inactive).

On to `CCOC(=O)C1CCN(C(=O)C(C)(C)NC(=O)Nc2ccc(F)c(F)c2)CC1`, for which the inhibition was 3.2% (inactive). Turning to `CC(C(=O)Nc1ccc(S(=O)(=O)N2CCCC2)cc1)N(C)Cc1ccc(F)cc1` (stereo not given), the inhibition was -5.41% (inactive). As to `Cc1ccc(S(=O)(=O)N2CCN(C)CC2)cc1C(=O)NC1CCCCC1`, the inhibition is 2.41% (inactive). Consider `COc1ccc(CN(CCN2CCOCC2)C(=O)c2ccc(C)cc2)cc1OC`, for which the inhibition is -0.71% (inactive). Consider `COCCNC(=O)c1cc2c(Br)ccc(Br)c2nc1N`, for which the inhibition was -5.17% (inactive).

With `CCOC(=O)[C@]12CCCC=C1N(Cc1ccc(OC)cc1)C(=O)[C@@H]2CC(=O)NCc1cccs1`, the inhibition is 0.74% (inactive). The value for `Cc1cc(C)cc(NC(=O)N2CCC(N(C)CCC(C)C)CC2)c1` was 3.5% (inactive); that for `CC(C)CNc1cccc2c1S(=O)(=O)N(Cc1cn(Cc3ccc(Cl)cc3)nn1)Cc1ccccc1O2` was 4.9% (inactive); that for `COC(=O)C12C=C3CC(c4ccccc4)=C3C(=O)N1Cc1[nH]c3ccccc3c1C2` (stereo not given) was -0.02% (inactive). As for `COCCn1nnnc1C(c1ccccc1Cl)N1CCN(c2ccccc2OC)CC1` (stereo not given), the inhibition was -2.12% (inactive). On to `O=C(CN1CCC(NC(=O)NCc2ccccc2)CC1)Nc1ccc2c(c1)OCCO2`, for which the inhibition is 0.58% (inactive). With `Cc1cc(C)n2ncc(C(=O)Nc3ccc4c(c3)OCCO4)c2n1`, the inhibition was 1.44% (inactive).

For the compound `CC(=NCc1ccc2c(c1)OCO2)C1=C(O)c2ccccc2C1=O`, the inhibition is 14.5% (active).

With `Oc1ccc(N=Cc2sc3ccccc3c2Cl)cc1`, the inhibition is 27.5% (active).

As to `CCOCCOC(=O)C1=C(C)N(C)C(=O)NC1c1ccccc1F` (stereo not given), the inhibition is -1.24% (inactive).

Consider `O=C(CNC(=O)c1ccccc1)OC(C(=O)Nc1cc([N+](=O)[O-])ccc1F)c1ccccc1` (stereo not given), for which the inhibition was -3.25% (inactive). For `Cc1ccc(C)c(OCCC(=O)OCC(=O)N2CCN(c3ccccc3)CC2)c1`, the inhibition was -9.14% (inactive).

`O=C(O)c1ccc(NN=CC2=C(N3CCOCC3)/C(=C/c3ccccc3)CC2)cc1`: the inhibition was 27.7% (active). Under `CC(c1ccc(N)cc1)c1cn(C)c2ccccc12` (stereo not given) stands -3.68% (inactive). Regarding `C=CC1=C(C(=O)O)N2C(=O)[C@@H](NC(=O)/C(=N/OCC(=O)O)c3csc(N)n3)[C@H]2SC1`, the inhibition was 63.4% (active).

As for `CN(C(N)=NC(=O)/C=C/c1ccccc1)C(C#Cc1ccccc1)Cc1ccccc1` (stereo not given), the inhibition was 2.02% (inactive). The value for `Cc1ccnc(NS(=O)(=O)c2ccc(NC(=O)c3ccc(S(=O)(=O)N4CCOCC4)cc3)cc2)n1` was -0.6% (inactive). Under `CCc1cc2cc(OC)ccc2nc1SCC(=O)Nc1cc(OC)c(OC)cc1C(=O)O` stands 17.2% (active); under `Cc1ccccc1CN1CCCCC(NC(=O)c2cccc(C#N)c2)C1=O` (stereo not given), -3.73% (inactive). In the case of `CC(=O)O[C@@]1(C(C)=O)CCC2[C@H]3C=C(C)C4=CC(=O)CC[C@@]4(C)C3CC[C@]21C` (stereo not given in full), the inhibition is -5.1% (inactive). In the case of `O=C(CSc1nnc2c(n1)[nH]c1ccccc12)NC1CCCCC1`, the inhibition was 4.55% (inactive).

`Cc1cc(C)nc(NC(=S)N2CCN(c3ccc(C(F)(F)F)cn3)CC2)c1`: the inhibition was 4.81% (inactive). Consider `CCN(C(=O)[C@@H](C1CC1)[C@@H](O)c1ccc2ccccc2c1)c1ccccc1`, for which the inhibition was -2.01% (inactive). The value for `CCOC(=O)[C@]12CCCCC/C=C\1N(Cc1ccc(OC)cc1)C(=O)[C@H]2CC(=O)NCCCN1CCCC1=O` was -3.19% (inactive); that for `COc1ccc(CN2C/C(=C/c3ccccc3)N3C(=O)C[C@@H](c4ccccc4)N=C23)c(OC)c1` was -1.46% (inactive).

In the case of `CC(C)N1CCCCC(NC(=O)c2ccc3ccccc3c2)C1=O` (stereo not given), the inhibition is 0.96% (inactive). Regarding `O=C(CN(C(=O)c1csnn1)c1ccc(Br)cc1)NC1CCCC1`, the inhibition is 1.56% (inactive). On to `Cc1ccccc1C(=O)N1CCC(C(=O)Oc2ccc(C#N)cc2)CC1`, for which the inhibition is -4.31% (inactive). Turning to `COC(=O)c1ccccc1-n1cc(COC(=O)NCCc2ccccc2)nn1`, the inhibition is -3.43% (inactive). Consider `CCCC1CCC2(CCCN2CCOC(=O)NCc2ccccc2)CC1` (stereo not given), for which the inhibition is -0.38% (inactive).

Turning to `CC1CN(/C=C/C(=O)C(F)(F)F)CC(C)O1` (stereo not given), the inhibition is 1.92% (inactive). For the compound `Nn1c(SCC(=O)N2c3ccccc3Sc3ccccc32)nnc1-c1n[nH]c2c1CCC2`, the inhibition is -0.96% (inactive). With `C=C1c2c(Cl)ccc(O)c2C(O)=C2C(=O)[C@]3(O)C(O)=C(C(N)=O)C(=O)[C@@H](N(C)C)[C@@H]3[C@@H](O)C12` (stereo not given in full), the inhibition is 68% (active).

In the case of `O=c1ccc2c(-c3ccccc3S(=O)(=O)O)c3ccc(O)c(O)c3oc-2c1O`, the inhibition was 84% (active).

As for `CN(C)[C@H]1CCN(c2cccc3c2S(=O)(=O)N2CC[C@H](C2)O3)C1`, the inhibition was 2.98% (inactive). Under `CC(=O)Nc1ccc(C(=O)Nc2nc(-c3cc(C)n(Cc4ccccc4)c3C)cs2)cc1` stands 17.7% (active). As to `CCOC(=O)c1cnc2sccn2c1=O`, the inhibition is 2.78% (inactive). For the compound `CC(C)CNC(=O)COC(=O)/C=C/c1ccco1`, the inhibition is 0.15% (inactive). Take `CCC(NC(=O)C1C2C=CC3(CN(Cc4ccccc4)C(=O)C13)O2)c1ccccc1` (stereo not given): the inhibition was -1.5% (inactive). The value for `NC1=NN(c2cccc(C(=O)O)c2)C(=O)C1` was 13.8% (active); that for `Cc1cc(NS(=O)(=O)c2ccc(NC(=O)CSc3nnc(SCc4ccc(F)cc4)s3)cc2)nc(C)n1` was -3.91% (inactive). With `COC(=O)/C(C#N)=C/c1occc1C`, the inhibition is 1.63% (inactive).

Consider `O=C(Nc1cc(Cl)cc(Cl)c1)OCCN1CCCC12CCC(c1ccccc1)CC2` (stereo not given), for which the inhibition is -0.23% (inactive).

Consider `CC(=O)c1cc(-c2ccc3ccccc3c2)c(=O)n2c1CCC2`, for which the inhibition is 0.07% (inactive). With `O=C(CCN1C(=O)c2ccccc2C1=O)NCCCn1ccnc1`, the inhibition is 1.21% (inactive). On to `COc1ccc(Cn2ccc3ccc(-c4ccc5ccn(Cc6ccccc6C)c5c4)cc32)cc1`, for which the inhibition is -3.41% (inactive).

Take `Oc1cccc(/C=N/Nc2ccc(Cl)nn2)c1O`: the inhibition is 18.5% (active). Consider `Cc1ccc(/C=N/NC(=O)c2sccc2OCc2ccc(F)cc2)cc1`, for which the inhibition was -2.37% (inactive). With `O=C(Nc1nnc(-c2ccco2)o1)c1ccc(S(=O)(=O)N2CCOCC2)cc1`, the inhibition was 27% (active). On to `CCCCCCCCNS(=O)(=O)/C=C/c1cc(C)ccc1CNC(=O)OC(C)(C)C`, for which the inhibition is -0.25% (inactive). `O=C(Nc1cccc2c1CCCC2)C1CCN(C(=O)NC2CCCCC2)CC1`: the inhibition was -1.21% (inactive). Regarding `CC(C)(C)c1ccc(C(=O)Nc2cc(Cl)c(Br)cc2C(=O)O)cc1`, the inhibition was 5.86% (inactive). For `CCc1cc2c(SCC(=O)Nc3ncc(Cl)c(C)c3Cl)ncnc2s1`, the inhibition is 44.2% (active). As for `COc1ccc(S(=O)(=O)N2CCOCC2)cc1C(=O)NC1CCCCC1`, the inhibition was 1.4% (inactive). Turning to `COc1cc(-c2nnc(NC(=O)C3=COCCO3)o2)cc(OC)c1OC`, the inhibition was 5.65% (inactive). As to `COCCNC(=O)Nc1ccc2nc(-c3ccco3)c(-c3ccco3)nc2c1`, the inhibition is 90.1% (active).

On to `COc1ccc(N2CCN(CCNS(=O)(=O)c3ccc(C(C)(C)C)cc3)CC2)cc1`, for which the inhibition is 1.13% (inactive). For `CCC[C@H]1C(=O)CC[C@@]23CCCN2C(=O)CCC[C@@H]13`, the inhibition was 0.78% (inactive). Turning to `COC(=O)[C@]12C[C@H](CC(=O)NCc3ccccc3)C(=O)N(CCc3ccc(OC)c(OC)c3)C1=C[C@H](C(C)(C)C)O[C@@H]2C`, the inhibition is -2.49% (inactive).

Turning to `COc1ccc(-c2cc(-c3nnc(SCc4ccc([N+](=O)[O-])cc4)n3N)[nH]n2)cc1`, the inhibition was -1.38% (inactive). For the compound `O=C(OCCOc1ccccc1Cl)c1cc(S(=O)(=O)N2CCCCC2)ccc1N1CCOCC1`, the inhibition is 4.88% (inactive). Take `C[C@H]([C@@H](O)[C@@H](O)[C@@H](C)C(C)(C)C)[C@H]1CC[C@H]2C3CC[C@H]4C[C@H](OS(=O)(=O)O)[C@@H](OS(=O)(=O)O)C[C@]4(C)[C@H]3CC[C@]12C` (stereo not given in full): the inhibition was 22.1% (active).
